Assay results: the supplement of paper PMC5940239

Test system: Madurella mycetomatis MM55
Test: percent growth relative to solvent control; higher = less inhibition, active = 20 or less
Conditions: 100 µM; 7 days

Structure (SMILES)	percent growth
COc1cc(C2=NCCN2)ccc1-n1cc(-c2cccc(C3=NCCN3)c2)nn1	166% (inactive)
CN(C)CCNC(=O)N1CCCN(c2ncnc3cc(-c4ccccc4)sc23)CC1	64.5% (inactive)
COc1cc(Br)cc2cc(C(=O)Nc3cccc(C(F)(F)F)c3)c(=O)oc12	125% (inactive)
NCC(=O)N1CCn2c(nc(-c3ccccc3)c2Nc2ccc3c(c2)OCO3)C1	157% (inactive)
Nc1ncnc2c1c(Cc1cccc3ccccc13)nn2CC1CCNCC1	132% (inactive)
CCc1ccc([C@@H]2C[C@H](C(F)(F)F)n3ncc(C(=O)NCc4ccc(OC)cc4)c3N2)cc1	60.8% (inactive)
CS(=O)(=O)c1ccccc1C(=O)N(Cc1ccccc1)c1ccccc1	91% (inactive)
Cc1nc(-c2ccccn2)nc(NCCc2ccc(S(C)(=O)=O)cc2)c1Cl	118% (inactive)
Clc1cccc(C(c2ccc(CN3CCNCC3)cc2)n2ccnc2)c1 (stereo not drawn)	115% (inactive)
Cc1cc(NC(=O)c2ccc(Oc3ccc(Cl)cc3O)o2)no1	135% (inactive)
CCc1cc(=O)n(C)c(SC(C)C(=O)Nc2ccc(F)cc2)n1 (stereo not drawn)	61.1% (inactive)
Nc1ncc(Br)cc1-c1nc2cc(Cl)cnc2[nH]1	105% (inactive)
CC(C)(C)C(=O)N(CCCCCCN1C[C@H](O)[C@@H](O)[C@H](O)[C@H]1CO)C1CCCCCC1	86.6% (inactive)
CCOC(=O)c1cc(-c2csc(Nc3c(C)cc(C)cc3C)n2)on1	92.2% (inactive)
CNC(=O)c1cc(S(=O)(=O)N2CCN(c3ccccn3)CC2)cs1	143% (inactive)
COc1cccc(NC(=O)c2c(NC(=O)c3cccnc3)sc3c2CCC3)c1	50.9% (inactive)
CC(=O)N(CCN(C(=O)c1ccc(F)cc1)c1ccccc1)c1ccccc1	48.9% (inactive)
Nc1nc(N)c2c3c(sc2n1)CN(Cc1ccccc1)CC3	88% (inactive)
O=C(NCc1nnc2n1CCCCC2)c1ccc(-c2ccc(F)cc2)o1	87.7% (inactive)

Structure (SMILES)	percent growth
CCOc1ccccc1C(=O)Nc1cccc(-c2nc3ncccn3c2C)c1	97.2% (inactive)
Brc1c(-c2ccc3c(c2)OCO3)nc2ncccn12	85.6% (inactive)
CC(C)(C)c1cc(C(=O)Nc2cccnc2)cc(C(=O)Nc2cccnc2)c1	153% (inactive)
Cc1ccc(NC(=O)c2cc(S(=O)(=O)NC(C)(C)C)ccc2C)nc1	78.4% (inactive)
O=S(=O)(c1ccc(Cl)cc1)N1CCN(C(=S)NCc2ccco2)CC1	151% (inactive)
CNC(=O)C1Cc2c([nH]c3cc(Cl)ccc23)C2(CCN(CCc3ccccc3)CC2)N1 (stereo not drawn)	70% (inactive)
O=C(Nc1nc(-c2ccccn2)cs1)C1CC1c1ccccc1F (stereo not drawn)	46.7% (inactive)
COc1cc(OC)cc(C(=O)NCC2Cc3cc(Cl)cc(-c4ccncc4)c3O2)c1 (stereo not drawn)	55.9% (inactive)
O=C(NC1=NCCS1)c1sc2cc(F)ccc2c1Cl	107% (inactive)
COc1cccn2c(C(=O)N3CCCCC3)c(C(F)(F)F)nc12	85.7% (inactive)
Cc1cc(Nc2ccncc2)n2nc(C)c(-c3ccccc3Cl)c2n1	103% (inactive)
CCCNC(=O)N1CCC2(CC1)CC(=O)c1cc(C)ccc1O2	102% (inactive)
c1ccc(Oc2ccc(-c3cncc(-c4ccc5[nH]ccc5c4)n3)cc2)cc1	92.6% (inactive)
Cc1ccc(S(=O)(=O)N2CCN(C(=O)c3cc(-c4ccccc4)[nH]n3)CC2)cc1	146% (inactive)
NS(=O)(=O)c1cccc(-c2ccc3ncc(N4CCOCC4)nc3c2)c1	106% (inactive)
Cc1cc2nc(NC(=O)C(C)(C)C)nc(Cl)c2n1Cc1ccc(Cl)cc1	82.9% (inactive)
N#Cc1ccc(-c2ccc(OCC(N)=O)cc2)cc1	96.5% (inactive)
CC1CCCN(C(=O)C(C)Nc2cc(Cl)ccc2N2CCOCC2)C1 (stereo not drawn)	53.8% (inactive)
Cc1ccc(S(=O)(=O)Nc2ccc(CN3CCN(C(=O)c4cccc(C#N)c4)CC3)cc2)cc1	90.9% (inactive)
